NPC1 promoter act = qHTS Assay for NPC1 Promoter Activators; actives 2.4% (n = 320,000); Potency, µM (series often up to 9.22 µM), for inactives: at the top dose activation, hits mostly activators; Huh7 NPC1 promoter luciferase reporter, 24 h; further: % of control where 0% means no effect; nearly all actives have a fitted effect of over 60% in size
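Quantitative HTS used a cell-based reporter: Huh7 cells stably bearing the NPC1 promoter upstream of luciferase were treated with compounds for 24 h, and promoter activation was read as luminescence.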
Rab9 promoter act = qHTS Assay for Rab9 Promoter Activators; actives 2.8% (n = 320,000); Potency, µM (top dose mostly 9.22 µM), for inactives: at the highest dose activation, negative = inhibition, most hits filed as activators; Huh7 Rab9 promoter-luciferase reporter, luminescence, 24 h; AID 485297, 2010; further: % of control where 0% means no effect; nearly all actives have a fitted effect of over 60% in size
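Luminescence read-out: Huh7 cells stably expressing Rab9-luciferase, treated 24 h with compound at 37 °C, then lysed with luciferase reagent for 10 min at ambient before reading.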
ELG1 genotoxic = qHTS screen for small molecules that induce genotoxicity in human embryonic kidney (HEK293T) cells expressing luciferase-tagged ELG1 | Potency, µM (doses to about 46 µM), for the others: at the top dose activity change, positive = activation, most hits filed as activators | HEK293T ELG1-luciferase reporter, luminescence, 16 h | actives 1.3% (n = 330,000); further: % of control where 0% means no effect; nearly all actives have a fitted effect of over 60% in size
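HEK293T cells expressing luciferase-tagged ELG1 were treated with compound or DMSO for 16 hr at 37°C. Luciferase activity was then read after 30 min with ONE-Glo at room temperature; rising signal flags genetic stress.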
FLuc modulator = qHTS profiling assay for firefly luciferase inhibitor/activator using purifed enzyme and Km concentrations of substrates (counterscreen for miR-21 project); purified FLuc, Km substrates, luminescence inhibition; actives 6.9% (n = 360,000); Potency, µM (doses to about 57.5 µM), inactives show at the highest dose activity change, negative = inhibition, usual class: inhibitors; Luciferin 4-monooxygenase (Photinus pyralis), P08659; AID 588342, 2011;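 further: plate controls were vehicle for no effect and reference inhibitor for full effect; nearly all actives have a fitted effect of over 55% in size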
Target sequence (P08659 whole entry, looked up): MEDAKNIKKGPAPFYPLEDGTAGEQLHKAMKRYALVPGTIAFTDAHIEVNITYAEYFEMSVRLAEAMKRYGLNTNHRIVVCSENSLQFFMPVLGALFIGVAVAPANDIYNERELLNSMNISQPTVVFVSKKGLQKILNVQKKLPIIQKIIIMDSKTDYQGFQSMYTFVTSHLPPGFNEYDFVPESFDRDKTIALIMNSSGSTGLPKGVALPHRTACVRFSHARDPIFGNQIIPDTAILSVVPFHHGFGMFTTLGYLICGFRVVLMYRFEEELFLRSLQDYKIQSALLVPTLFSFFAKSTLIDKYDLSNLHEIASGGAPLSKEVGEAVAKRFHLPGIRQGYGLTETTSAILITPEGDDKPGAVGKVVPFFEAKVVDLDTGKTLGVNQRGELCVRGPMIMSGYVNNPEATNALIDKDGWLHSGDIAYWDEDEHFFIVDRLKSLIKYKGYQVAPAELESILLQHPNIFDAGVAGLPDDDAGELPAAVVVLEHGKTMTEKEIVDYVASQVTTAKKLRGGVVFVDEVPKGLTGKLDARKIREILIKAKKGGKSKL
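Purified P. pyralis luciferase, 10 nM final, with Km-level 10 uM D-luciferin and 10 uM ATP in 50 mM Tris acetate pH 7.5, 10 mM Mg acetate, 0.01% Tween-20, 0.05% BSA; 6-point qHTS titration about 60 µM downward; luminescence read.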
SMN2 splice enh = qHTS Assay for Enhancers of SMN2 Splice Variant Expression; HEK293 SMN2-luciferase splicing reporter, luminescence, 30-36 h; Potency, µM (series often up to 46.1 µM), inactives show at the highest dose activity change, positive = activation, actives largely listed as activators; actives 2.8% (n = 210,000); further: % of control where 0% means no effect; nearly all actives have a fitted effect of over 55% in size
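qHTS luciferase splicing reporter: luminescence rises when SMN2 exon 7 is included in transfected HEK293 cells. Compound exposure lasted 30-36 h at 37C, with 4.5 mM final sodium butyrate as control, followed by a ONE-Glo read.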
The depositor's hits bear a star; ? = inconclusive; nt = no result given; [ ] = dose if it differs, or a comment. Sampled rows, rich in hits. Any-hit rate of the full collection: about 7.5%. The call rests on the fitted dose curve; in most records, active means well fitted curve in the direction sought with a large enough effect; inconclusive means small, poorly fitted or top-dose-only effect, or another doubt; inactive means no such curve, though single readings can be large; an effect the other way counts as inactive or inconclusive. Potency means the concentration at half of the fitted maximal effect.

SMILES | NPC1 promoter act | Rab9 promoter act | ELG1 genotoxic | FLuc modulator | SMN2 splice enh
Cc1ccccc1/C=N/N1CCN(c2ccccc2)CC1 | 21% | 17% | 17% | 17µM* | ?
O=C(CN(Cc1ccco1)C(=O)CNS(=O)(=O)c1ccccc1)NCc1ccc(F)cc1 | 16% | 20% | 18µM* | 6% | -5%
Cn1c(=O)c2c(nc(SCc3ccccc3F)n2C)n(C)c1=O | -8% | -5% | 0% | -8% | nt
COC(=O)C1=C(O)/C(=C\c2ccc(OCC(=O)Nc3ccccc3)cc2)N=C1C | -2% | -2% | 3% | 24µM* | nt
O=C(Nc1ccccc1C(=O)O)c1ccc(Br)o1 | ? | ? | ? | 19µM* | 6%
Fc1ccc(N2CCN(Cc3ccccn3)CC2)cc1 | -7% | 9% | -2% | 0% | -5%
O=c1[nH]c(/C=C/c2cccc3ccccc23)nc2ccccc12 | 18% | ? | 15% | -3% | 15%
Cc1nc(-c2ccc(Cl)cc2)sc1C1(C)CC(c2ccc(F)cc2)=NO1 (configuration not stated) | 14% | 6% | 12% | ? | nt
COc1ccc(-c2nc(SCC(=O)Nc3ccc4c(c3)OCCO4)c(-c3ccccc3)[nH]2)cc1 | nt | nt | nt | 6µM* | -22%
O=C(NCc1ccc(-c2nc3ccccc3s2)cc1)c1cc2ccccc2o1 | 1% | 2% | 12% | ? | nt
O=C(Nc1nsc(-c2ccccc2)n1)c1ccc(F)cc1 | 3.5µM* | 2.2µM* | ? | 9.5µM* | ?
Cc1cccc(/C=N/N2CCN(c3ccccc3)CC2)c1 | ? | ? | ? | 7.6µM* | 18µM*
COc1ccc(/C=C2\CCC(C3CCCC3)C2=O)cc1OC (configuration not stated) | ? | 6% | ? | 11µM* | nt
O=C(NC1CCCCC1)c1n[nH]c2c1CC(c1ccccc1)CC2 (configuration not stated) | 2.2µM* | 1.8µM* | ? | 3µM* | nt
Cc1ccc(-c2nc(C#N)c(N3CCC(C)CC3)o2)cc1 | ? | 0.1µM* | 3% | ? | nt
O=C(c1ncn[nH]1)N1CCN(c2nc(-c3ccccc3)cs2)CC1 | 8% | 28% | -1% | ? | 10%
O=C(O)c1cccc(NC(=S)NC(=O)c2ccc(-c3ccc(Cl)cc3)o2)c1 | 18% | ? | 9% | 15µM* | 73%
S=C(NCCSCc1c(Cl)cccc1Cl)Nc1ccccc1 | -1% | -1% | -10% | -12% | 14%
Cc1cccc(OCC(=O)Nc2nnc(S(=O)(=O)N3CCCCCC3)s2)c1 | -1% | 6% | 1% | -9% | nt
CSc1ncc(CN2CCN(CC=C(C)C)C(CCO)C2)cn1 (configuration not stated) | -3% | 0% | 0% | 0% | nt
O=C(NC1CCCCC1)c1ccc(CSc2nc3cccnc3n2Cc2ccccc2F)cc1 | nt | nt | nt | -16% | nt
C(=C\c1nc(-c2cccnc2)no1)/c1ccccc1 | 28% | ? | 9% | 4.8µM* | nt
Cc1onc(-c2c(F)cccc2Cl)c1C(=O)Nc1nccs1 | -5% | -1% | -12% | -4% | -5%
Oc1ccc(-c2nc(-c3ccc(O)c(O)c3)cs2)cc1 | -4% | 5% | ? | 15µM* | 20µM*
O=C(C#Cc1ccccc1)Nc1ccc(F)cc1 | 16% | 12% | 10% | 12µM* | nt
SMILES | NPC1 promoter act | Rab9 promoter act | ELG1 genotoxic | FLuc modulator | SMN2 splice enh
COc1ccc(C2(CNC(=O)c3cccc([N+](=O)[O-])c3)CCCCC2)cc1OC | 0% | -13% | -8% | -1% | 4%
C(=N\Nc1nc(Nc2ccccc2)nc(N2CCOCC2)n1)/c1c[nH]c2ccccc12 | -1% | -3% | -8% | 4.3µM* | 6%
O=C(Nc1nc(-c2cccs2)cs1)c1cc2ccccc2oc1=O | 23% | ? | 5% | 2.7µM* | 11%
CCc1ccc(C(=O)COC(=O)c2ccc(Cl)nc2)cc1 | 17% | ? | 2% | 9.5µM* | 23%
O=C(Nc1ccc(F)c(Cl)c1)c1ccccc1 | 3.2µM* | 1.8µM* | 12µM* | 11µM* | nt
O=C(Nc1ccc(Nc2ccccc2)cc1)c1c(F)c(F)c(F)c(F)c1F | 6% | 4% | -10% | -5% | nt
CC1(C)CNc2cc([N+](=O)[O-])ccc2S1 | ? | ? | ? | 27µM* | 14%
Cc1ccc(S(=O)(=O)NCc2ccc(/C=C(/C#N)C(=O)NCc3ccccc3)o2)cc1 | -5% | 11% | 0% | -1% | 2%[1.84 µM]
Cc1cc(C(=O)CN2CC(C)OC(C)C2)c(C)n1-c1ccccc1 (configuration not stated) | ? | ? | 21µM* | ? | ?
O=C(Nc1nncs1)C1COc2ccccc2O1 (configuration not stated) | 19% | 3% | 15% | ? | ?
CCOc1ccc2nc(SCC(=O)NCc3ccccc3)[nH]c2c1 | 0% | -1% | -7% | -11% | nt
CC(=O)c1ccc(S(=O)(=O)NCc2ccc(C(=O)N(C)CC(=O)Nc3cccc(F)c3)cc2)cc1 | -3% | -2% | -11% | 1% | nt
O=C(CSc1ccccc1)N1CCN(c2ccccc2)CC1 | 17% | 20% | 8% | ? | ?
Cc1ccc(/C=N/Nc2ccccn2)s1 | ? | ? | ? | 11µM* | nt
NC1=NS(=O)(=O)NC1c1ccc(Cl)cc1 (configuration not stated) | 1% | 2% | -5% | 6% | -9%
Cc1cc2nc(-c3ccc(=O)[nH]c3)n(C)c2cc1C | 5% | 12% | 10% | 17µM* | nt
O=C(N/N=C\c1cn(-c2ccccc2)nc1-c1ccccc1)c1ccc(Br)o1 | 0% | 13% | -21% | ? | -79%
O=C(Nc1ccccc1C(=O)NCCCN1CCOCC1)c1ccc(F)cc1F | -1% | 4% | 3% | 0% | nt
Cc1cc(C(=O)NNC(=S)NC2CCCCC2)cs1 | ? | 1.3µM* | 11% | 2% | nt
Cc1sc(NC(=O)c2cccnc2)nc1-c1ccccc1 | -2% | 0% | 1% | -8% | 1%
COc1ccc(NC(=O)NCc2ccccn2)c(OC)c1 | -2% | -2% | 0% | 3% | nt
CCCCCC(=O)OCCc1c(C)nc2nc[nH]n2c1=O | 1% | -18% | -2% | -17% | 13%
CCCCCCCCCCS(=O)(=O)N/N=C/c1ccc([N+](=O)[O-])cc1 | 3% | 0% | 0% | -12% | ?
COc1ccc2[nH]c3c(N4CC(C)OC(C)C4)ncnc3c2c1 (configuration not stated) | -3% | -7% | -2% | -16% | -6%
COC(=O)C1(Cc2cc(-c3cccnc3)no2)CCN(C(=O)OC(C)(C)C)CC1 | 1% | -2% | -5% | 2% | nt
